# Compound activity (PubChem BioAssay)
# An excerpt weighted towards active compounds, which were near 6.1% of everything screened.
# D1 PAM: Potentiators of Human D1 Dopamine Receptor: qHTS. D(1A) dopamine receptor (Homo sapiens), P21728. HEK293 TREx D1 cells, calcium flux, dopamine EC20 potentiation. potentiation, % at 10 µM. actives 0.036% (n = 360,000); in the data active means potentiation above about 30%
# D1 ag: Allosteric Agonists of the Human D1 Dopamine Receptor: qHTS; D(1A) dopamine receptor (Homo sapiens), P21728; HEK293 T-REx D1 cells, calcium flux, agonist mode; activation, % at 2 µM; actives 1% (n = 360,000); in the data active means activation above about 30%
#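 Tetracycline-induced HEK293 TREx D1 cells, force-coupled to calcium signalling, were dye-loaded with a no-wash calcium kit. Compound was pin-added after a 10 s baseline. Fluorescence was read kinetically at 1 cycle/s for 180 s, with calcium rises flagged as agonism.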
# D1 antag: Antagonist of Human D 1 Dopamine Receptor: qHTS | AID 504652, 2011 | actives 3.2% (n = 360,000) | activity change, negative = inhibition, % at 10 µM | HEK293 TREx D1 cells, calcium flux, dopamine EC80; active compounds read low; in the data active means activity change below about -30%
#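 Kinetic fluorescence of a calcium dye serves as the read-out. D1-expressing Hek293 Trex cells, induced overnight at 30 C, are exposed to compound for 180 s before an EC80 dopamine addition, then read 180 s further.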
# D3 ag: qHTS of D3 Dopamine Receptor Agonist: qHTS. D(3) dopamine receptor (Homo sapiens), P35462. D3R DiscoveRx beta-arrestin cells, luminescence, 90 min. max activation, %. actives 0.58% (n = 410,000). AID 652048, 2013; in the data active means max activation above about 30%
# Target sequence (P35462 whole entry, looked up): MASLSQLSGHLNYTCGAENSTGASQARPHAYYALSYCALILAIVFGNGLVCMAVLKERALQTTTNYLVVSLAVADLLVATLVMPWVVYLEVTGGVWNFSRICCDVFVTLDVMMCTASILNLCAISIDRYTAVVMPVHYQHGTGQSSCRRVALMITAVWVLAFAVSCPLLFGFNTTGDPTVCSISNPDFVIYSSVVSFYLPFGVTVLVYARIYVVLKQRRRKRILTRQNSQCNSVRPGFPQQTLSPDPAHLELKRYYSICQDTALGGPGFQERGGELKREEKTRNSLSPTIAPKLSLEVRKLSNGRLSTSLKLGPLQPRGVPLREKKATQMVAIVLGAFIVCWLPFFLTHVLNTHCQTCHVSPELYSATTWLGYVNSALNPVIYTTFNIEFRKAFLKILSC
#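 Cells at 1500/well, incubated overnight, then treated with pinned compounds (dopamine as control) for 90 min at 37 degrees C. DiscoveRx reagent added for 30 - 60 minutes at room temperature; luminescence read.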
# D3 antag: qHTS of D3 Dopamine Receptor Antagonist: qHTS; actives 2.5% (n = 360,000); D3R cells, DiscoveRx beta-arrestin luminescence, antagonist mode; active compounds read low; max response, negative = inhibition, %; D(3) dopamine receptor (Homo sapiens), P35462; in the data active means max response below about -50%; inconclusive means no clear call, values can overlap the other calls
#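 Cells expressing the human receptor were seeded at 1500 cells/well, incubated overnight at 37 degrees C in 5% CO2, then exposed to library compounds with dopamine controls for 90 minutes at 37 degrees C before luminescent detection.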
# Hits are given with their value; n = inactive; u = inconclusive; x = no result given.
SMILES,D1 PAM,D1 ag,D1 antag,D3 ag,D3 antag
CCCc1cc(=O)[nH]c(SCC(=O)N2CC3(C)CC2CC(C)(C)C3)n1 (stereo not given),x,n,-46.9,n,n
COc1ccc2cc(CN(CC3CCCO3)C(=O)Nc3ccccc3OC)c(=O)[nH]c2c1 (stereo not given),n,n,n,n,u
CCOC(=O)c1c(C)n(C)c2ccc(OCC(O)CN3CCCCCC3)cc12 (stereo not given),x,n,n,n,u
ClC1(Cl)CC1CSc1nc2ccccc2[nH]1 (stereo not given),n,n,-34.3,n,n
Cc1ccc2c(c1)CO[C@@]21O[C@H](CCO)C[C@H](O)[C@H]1O,x,x,x,n,u
Cc1cccc(OCC(=O)Nc2ccc3oc(=O)ccc3c2)c1,n,n,n,n,n
COc1cccc(NC(=O)CSc2nc(=O)n(Cc3ccncc3)c3c2CCCC3)c1,37,n,n,n,n
O=C(NCCN1CCC(n2c(=O)[nH]c3ccccc32)CC1)c1ccc(F)cc1F,x,x,x,n,-109
CCOC(=O)C1=C(COC(=O)C(CC)c2ccccc2)NC(=O)NC1C (stereo not given),n,n,-36,n,n
COc1ccc(N2CCN(c3nc4ccccc4n4c(C)nnc34)CC2)cc1,n,n,-76.2,n,x
COC(=O)c1cc(=O)nc2scc(C)n12,n,n,n,n,n
Clc1ccc(OCCCN2CCCC2)cc1Cl,n,n,n,n,-66.5
CCN1C[C@@H]2[C@@H]3C(=O)N(Cc4ccccc4)C(=O)[C@@H]3[C@](Cc3ccccc3)(C(=O)OC)N2C1=NC,x,x,x,n,n
CCOc1cc(N2C(=O)CC3CS(=O)(=O)CC32)c(OCC)cc1NC(=O)c1ccccc1 (stereo not given),n,n,n,n,-62.3
Cc1ccc(S(=O)(=O)NCC(=O)Nc2ccc(C(F)(F)F)cc2)cc1,n,n,n,35,n
C=CCNC(=O)c1cc(C(=O)C(C)c2ncc(C(F)(F)F)cc2Cl)c[nH]1 (stereo not given),n,36,n,n,n
COc1ccc(/C=C/C(=O)N2c3ccccc3Sc3ccc(C(F)(F)F)cc32)cc1,n,n,-40,n,n
CCCCN(C)C(=O)C1CCC(CNS(=O)(=O)c2ccc3c(c2)CC(C)N3C(=O)C2CC2)CC1 (stereo not given),n,n,-43,n,n
COc1ccc(OC)c(-c2c3cc(O)c(=O)cc-3oc3cc(O)c(O)cc23)c1,n,43.8,n,n,n
CCCCc1cc(O)c(CCCC)c(O)c1,n,102,n,n,n
O=C(COC(=O)COc1ccc(Cl)cc1)Nc1cccnc1Cl,x,x,x,n,n
Cc1nnc(NC(=O)c2cccc(S(=O)(=O)N3CC(c4ccccc4)CC3=O)c2)s1 (stereo not given),n,n,n,68,n
COc1ccc(-c2nnc(SCc3ccccn3)n2C)cc1,n,n,n,n,n
COc1ccccc1N1CCN(S(=O)(=O)c2ccc(-c3coc(C)n3)cc2)CC1,n,n,n,n,x
O=[N+]([O-])c1cc(Cl)c(O)c2ncccc12,n,n,n,n,n
SMILES,D1 PAM,D1 ag,D1 antag,D3 ag,D3 antag
O=C(NCc1ccccc1)C1C(c2ccccc2)=Nc2ccccc2N1C(=O)c1ccncc1 (stereo not given),x,x,x,n,u
O=C(NC(=S)NNC(=O)c1cccs1)c1ccccc1,n,n,n,n,n
CCn1c(=NC(=O)c2cccc(N3C(=O)CCC3=O)c2)sc2c(C)ccc(OC)c21,n,n,n,n,n
COc1ccc(CNC(=O)c2ccc3nc(CCc4ccccc4)oc3c2)cc1,n,53.1,n,n,x
Cc1c(/C=N/NC(=O)c2ccccc2O)c2ccccn2c1C(=O)c1ccc(F)cc1,n,n,n,31,n
CCOC(=O)c1cc(-c2ccc(F)cc2)n(CCC(=O)NC2CCCCC2)c1C,n,n,n,n,x
CC(SCC(=O)NC(C)C1CC2CCC1C2)C(=O)O (stereo not given),n,n,n,n,n
COc1ccc(-c2nc3sc(CCNC(=O)C(=O)Nc4cccc(NC(C)=O)c4)c(C)n3n2)cc1,n,n,x,n,x
Cc1nc(-c2ccc(Cl)cc2)sc1C1(C)CC(c2ccccc2Br)=NO1 (stereo not given),x,x,x,57.4,n
CC(C)CCN1CCC[C@]2(N[C@H](c3ccccc3)[C@@H]3C(=O)N(Cc4ccccc4)C(=O)[C@@H]32)C1=O,x,x,x,n,n
Cc1nc2ccc(S(=O)(=O)CCC(=O)Nc3ccc(C(C)C)cc3)cc2s1,n,n,-56.8,n,x
CC(C)OC(=O)CSc1nnc(-c2ccccn2)n1N,n,n,n,n,n
C/C(=N\NC(=O)c1c[nH]c2ccccc12)c1ccc(C)o1,n,n,-66,n,n
COc1ccc(CNC(=O)C2CCN(C(=O)c3cccc(Cl)c3)CC2)cc1,n,n,-35.3,n,n
Oc1ccccc1-c1nc(NCc2ccco2)c2ccccc2n1,n,n,n,n,n
CC(C)CC1NC(=O)N(CC(=O)Nc2cccc(Br)c2)C1=O (stereo not given),n,n,-39,n,n
COc1cc(OC)cc(-c2c(-c3cccs3)c3cc(-c4ccc(C(N)=O)cc4)ccc3n2C)c1,x,x,x,39,n
Cc1c(NC(=O)Nc2cccc(C(F)(F)F)c2)c(=O)n(-c2ccccc2)n1C,n,n,n,n,n
O=C(NCCc1ccc(Cl)cc1)c1c2c(nc3ccccc13)C(=O)N(C1CCCCC1)C2,n,n,n,n,x
O=C(O)C1CC(=O)N(Cc2ccc3c(c2)OCO3)C1 (stereo not given),n,n,n,n,-106
O=C(C[C@H]1CC[C@@H](NC(=O)C2CC2)[C@@H](CO)O1)NCc1ccccc1Cl,x,x,x,n,n
CCOc1ccc2[nH]c(=O)c(C(c3nnnn3C3CCCCC3)N3CCN(CC)CC3)cc2c1 (stereo not given),n,n,n,n,n
O=c1c2ccccc2n(Cc2c(F)cccc2Cl)c(=O)n1CCc1ccccc1,n,n,n,n,x
O=C(NC1CCCc2c1cnn2-c1ccc(F)cc1F)c1csnn1 (stereo not given),n,n,-31,n,n
Cc1ccc(C)c(CSc2c(C(C)C)cnc3c2c(=O)n(C)c(=O)n3C)c1,n,n,n,n,x
SMILES,D1 PAM,D1 ag,D1 antag,D3 ag,D3 antag
O=C1N[C@H](Cc2ccccc2)COC(=O)[C@H](Cc2ccc(F)cc2)C/C=C\C[C@@H]1CC(=O)N(CCO)Cc1ccccc1,x,x,x,n,-57
Cc1nnc(Sc2nc3ccccc3o2)c2ccccc12,n,n,n,n,-68.5
CC(=O)N1CCc2[nH]c3ccccc3c2C1,n,n,n,n,n
Cc1ccccc1NC(=O)CSc1nnc(Cc2ccccc2)c(=O)n1N,n,n,n,n,n
Cc1ccccc1OCC(=O)Nc1ccc(N2CCN(C)CC2)c(Cl)c1,x,35,-71,n,n
CC(C)CCn1c(=O)c2ccccc2n2c(CN3CCOCC3)nnc12,n,n,n,n,-54
C=C1C(=O)CC2=C1[C@](Cc1ccc(F)cc1)(C(=O)OC)N(C(=O)c1ccccc1)C2,x,x,x,n,n
CC1=NC(=O)C(N=Nc2ccccc2)N1c1ccccc1 (stereo not given),n,n,n,n,-58
